Measurements reported in PubChem BioAssay (Tox21).
Inconclusive results are not listed. Activity calls are given as the source filed them. Unless noted, the call rests on the fitted dose curve.

molecular target: Retinoic acid receptor RXR-alpha (Homo sapiens) (UniProt P19793); experiment: qHTS assay to identify small molecule agonists of the RXR signaling pathway (AID 1159527); conditions: HEK293T RXRa-UAS-bla, beta-lactamase ratio, 16 h; series mostly up to 76.8 µM; activation: at the top concentration; further: nearly all actives have a fitted effect of over 35% in size
In short: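 qHTS of the Tox21 10K library in GeneBLAzer RXR-alpha HEK 293T cells carrying a beta-lactamase reporter […]; 16 hr treatment, 9-cis retinoic acid as agonist control, FRET read-out.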
On the % scale 0 is the no-effect control and ±100 the full control effect; potency means the concentration at half of the fitted maximal effect.

Chain of Retinoic acid receptor RXR-alpha (Homo sapiens) (P19793 whole entry, looked up): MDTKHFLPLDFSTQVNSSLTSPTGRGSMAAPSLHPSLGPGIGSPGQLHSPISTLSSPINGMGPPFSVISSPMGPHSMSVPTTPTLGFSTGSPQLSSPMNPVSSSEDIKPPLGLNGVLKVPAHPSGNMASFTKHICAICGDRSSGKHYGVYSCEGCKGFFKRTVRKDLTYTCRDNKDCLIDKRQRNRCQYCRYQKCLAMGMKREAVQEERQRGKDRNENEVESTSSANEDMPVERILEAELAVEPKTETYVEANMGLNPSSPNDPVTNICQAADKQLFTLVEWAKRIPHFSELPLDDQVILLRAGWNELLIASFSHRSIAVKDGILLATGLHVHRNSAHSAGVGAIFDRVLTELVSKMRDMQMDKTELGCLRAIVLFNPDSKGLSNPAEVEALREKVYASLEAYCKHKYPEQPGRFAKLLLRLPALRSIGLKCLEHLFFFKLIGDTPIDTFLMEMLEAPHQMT

SMILES	activation	Potency
Cc1ccc2ccccc2c1	2.23% (inactive)	–
CC(=O)[C@H]1CC[C@H]2[C@@H]3CC[C@H]4C[C@](C)(O)CC[C@]4(C)[C@H]3CC[C@]12C	-8.67% [at 35.3 µM] (inactive)	–
CCCCN(N=O)C(=N)N[N+](=O)[O-]	-13% (inactive)	–
O=[N+]([O-])c1ccc(F)c([N+](=O)[O-])c1	-11% (inactive)	–
Clc1cccc2ccccc12	0.722% (inactive)	–
C=CCC1([C@H](C)CCC)C(=O)NC(=O)NC1=O	6.02% (inactive)	–
Cc1ccc(N)cc1C	-0.516% (inactive)	–
CC(Cl)C(C)Cl (stereo unspecified)	-2.5% (inactive)	–
O=S(=O)(Cl)c1ccccc1	-9.42% (inactive)	–
N#Cc1ccc(Cl)cc1	5.23% (inactive)	–
O=S(=O)(O)C(F)(F)C(F)(F)C(F)(F)C(F)(F)F	–	6.54 µM (active)
CC1(C)[C@H](C=C(Cl)Cl)[C@@H]1C(=O)O[C@@H](C#N)c1cccc(Oc2ccccc2)c1	-18.2% (inactive)	–
NCC(CC(=O)O)c1ccc(Cl)cc1 (stereo unspecified)	1.21% [at 0.29 µM] (inactive)	–
Cl/C=C\Cl	17.3% (inactive)	–
C=CC(=O)NCNC(=O)C=C	–	4.35 µM (active)
CC(C)=CCOc1c2occc2cc2ccc(=O)oc12	-2.5% [at 35.3 µM] (inactive)	–
CCOP(=O)(OCC)SCCSCC	–	inactive

SMILES	activation	Potency
CCBr	7% (inactive)	–
CC1CC(CC2CCC(N)C(C)C2)CCC1N (stereo unspecified)	-7.58% (inactive)	–
COc1cc(Cl)c(OC)cc1Cl	10.9% (inactive)	–
COC(=O)c1cncn1C(C)c1ccccc1 (stereo unspecified)	8.41% [at 35.3 µM] (inactive)	–
CC(c1ccc(O)cc1)(c1ccc(O)cc1)c1ccc(O)cc1	16.2% (inactive)	–
Oc1ccc(Cl)c(Cl)c1Cl	-6.38% (inactive)	–
c1ccc(C2CC2)c(OCC2=NCCN2)c1	4.1% [at 35.3 µM] (inactive)	–
C=C(C#N)CCC#N	7.02% (inactive)	–
COP(=O)(OC)O/C(=C/Cl)c1cc(Cl)c(Cl)cc1Cl	-20.4% (inactive)	–
CCOC(=O)C(Cl)C(C)=O (stereo unspecified)	-4.48% (inactive)	–
O=C(O)C(F)(F)C(F)(F)C(F)(F)C(F)(F)C(F)(F)C(F)(F)C(F)(F)C(F)(F)C(F)(F)F	11.5% (inactive)	–
CC(Cl)Cl	11.5% (inactive)	–
Cc1ccccc1CCl	6.08% (inactive)	–
CCOP(=O)(OCC)Oc1ccc([N+](=O)[O-])cc1	3.42% (inactive)	–
O=[N+]([O-])c1cc(C(F)(F)F)cc([N+](=O)[O-])c1Cl	-5.31% (inactive)	–
C=CC(=O)OCC(C)O (stereo unspecified)	13.8% (inactive)	–

tested on: not listed separately; experiment: qHTS assay to identify small molecule agonists of the RXR signaling pathway - cell viability counter screen (AID 1159529; active means well fitted cell-killing curve with a large enough effect in the repeat runs; further: nearly all actives have a fitted effect of over 50% in size); conditions: RXR-alpha-bla HEK293T viability, CellTiter-Glo, 16 h; series mostly up to 76.8 µM; activity change, negative = cytotoxicity: at the top concentration
In short: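 Cell viability is measured by CellTiter-Glo luminescence, 30 min at room temperature, in wells already read for beta-lactamase. Engineered HEK 293T cells (RXR-alpha-UAS-bla) are dosed 16 hr at 37 C. Tetraoctyl ammonium bromide serves as positive control.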

SMILES	Potency	activity change, negative = cytotoxicity
CCCCC(O)(Cn1cncn1)c1ccc(Cl)cc1Cl (stereo unspecified)	54.9 µM (active)	–
Cl/C=C\Cl	–	20.6% (inactive)
CC(C)=CCOc1c2occc2cc2ccc(=O)oc12	–	-7.65% [at 35.3 µM] (inactive)
CC(=O)c1cc2c(cc1C)C(C)(C)C(C)CC2(C)C (stereo unspecified)	43.6 µM (active)	–
CCBr	–	8.62% (inactive)
c1ccc(C2CC2)c(OCC2=NCCN2)c1	–	-7.91% [at 35.3 µM] (inactive)
CC(Cl)Cl	–	-5.91% (inactive)
C=CC(=O)OCC(C)O (stereo unspecified)	–	9.25% (inactive)
